# Tests used:
# Assay in all cases: DAPPL (digital affinity profiling via proximity ligation, sequencing); 10 mM Tris-HCl pH 7.5, 50 mM NaCl, 1 mM DTT, 4% glycerol, room temperature, 30 min; GST-TFs on glutathione beads, 16-mer random dsDNA library, 0.1% formaldehyde crosslink after washing; high values mean tight binding
# [1] = molecular target: T1, FLI1 (Homo sapiens, UniProt Q01543 1-452); conditions: protein: recombinant; tags: N-terminal GST; dsDNA, one strand shown
# T1 sequence: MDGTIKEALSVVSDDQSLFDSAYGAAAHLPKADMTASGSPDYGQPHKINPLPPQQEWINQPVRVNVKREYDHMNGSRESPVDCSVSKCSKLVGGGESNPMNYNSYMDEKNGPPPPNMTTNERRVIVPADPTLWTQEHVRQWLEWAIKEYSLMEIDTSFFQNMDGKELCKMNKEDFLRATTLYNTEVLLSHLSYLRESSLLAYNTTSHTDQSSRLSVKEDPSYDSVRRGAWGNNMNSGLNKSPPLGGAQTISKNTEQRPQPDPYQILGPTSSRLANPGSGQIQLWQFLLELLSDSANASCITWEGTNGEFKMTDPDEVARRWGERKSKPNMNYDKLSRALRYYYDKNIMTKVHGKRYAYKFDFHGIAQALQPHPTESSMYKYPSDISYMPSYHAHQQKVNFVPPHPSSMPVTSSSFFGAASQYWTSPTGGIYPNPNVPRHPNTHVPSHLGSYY
# How it was run: (§1)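 After expression in yeast as GST fusions, human transcription factors were bound to glutathione beads, DNA-barcoded and mixed with a tag-only sample. The pools were incubated with 200 nmole of a 16-mer random double-stranded DNA library in Tris/NaCl/DTT/glycerol buffer (30 min, room temperature), washed and crosslinked with 0.1% formaldehyde. Proximity ligation with BsaI/T4 ligase ran for 1 h at 37 °C, before PCR amplification and sequencing on an Illumina NextSeq500. Binding signal is a hexamer's read frequency for a factor divided by its frequency for the tag-only sample.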
# [2] = molecular target: T2, ELK1 (Homo sapiens, UniProt P19419 1-428); conditions: protein: recombinant; tags: N-terminal GST; dsDNA, one strand shown
# T2 sequence: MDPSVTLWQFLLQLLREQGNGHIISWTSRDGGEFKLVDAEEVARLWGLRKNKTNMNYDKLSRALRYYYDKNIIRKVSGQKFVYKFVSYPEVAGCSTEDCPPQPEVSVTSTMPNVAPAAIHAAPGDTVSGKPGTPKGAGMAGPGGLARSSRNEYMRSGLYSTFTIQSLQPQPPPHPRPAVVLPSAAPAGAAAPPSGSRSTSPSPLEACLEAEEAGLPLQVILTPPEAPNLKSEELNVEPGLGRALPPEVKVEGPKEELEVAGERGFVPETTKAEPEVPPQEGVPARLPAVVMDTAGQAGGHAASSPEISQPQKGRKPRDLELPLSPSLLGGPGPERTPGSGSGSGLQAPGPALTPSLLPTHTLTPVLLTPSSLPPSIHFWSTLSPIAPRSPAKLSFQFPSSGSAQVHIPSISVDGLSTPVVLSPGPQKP
# How it was run: as §1
# [3] = molecular target: T3, GABPA (Homo sapiens, UniProt Q06546 1-454); conditions: protein: recombinant; tags: N-terminal GST; dsDNA, one strand shown
# T3 sequence: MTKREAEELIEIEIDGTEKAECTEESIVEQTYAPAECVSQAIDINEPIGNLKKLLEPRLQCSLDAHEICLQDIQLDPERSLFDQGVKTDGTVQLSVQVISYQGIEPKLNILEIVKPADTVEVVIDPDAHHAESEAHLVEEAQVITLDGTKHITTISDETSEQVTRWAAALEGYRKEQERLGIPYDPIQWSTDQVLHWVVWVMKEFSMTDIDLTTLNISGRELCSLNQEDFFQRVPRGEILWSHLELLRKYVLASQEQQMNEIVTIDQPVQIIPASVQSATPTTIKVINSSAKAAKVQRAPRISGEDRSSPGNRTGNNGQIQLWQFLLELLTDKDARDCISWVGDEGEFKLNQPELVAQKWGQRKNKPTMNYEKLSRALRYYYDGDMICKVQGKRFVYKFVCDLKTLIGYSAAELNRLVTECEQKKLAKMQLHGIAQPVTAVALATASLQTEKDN
# How it was run: as §1
# [4] = molecular target: T4, ERG (Homo sapiens, UniProt P11308 1-479); conditions: protein: recombinant; tags: N-terminal GST; dsDNA, one strand shown
# T4 sequence: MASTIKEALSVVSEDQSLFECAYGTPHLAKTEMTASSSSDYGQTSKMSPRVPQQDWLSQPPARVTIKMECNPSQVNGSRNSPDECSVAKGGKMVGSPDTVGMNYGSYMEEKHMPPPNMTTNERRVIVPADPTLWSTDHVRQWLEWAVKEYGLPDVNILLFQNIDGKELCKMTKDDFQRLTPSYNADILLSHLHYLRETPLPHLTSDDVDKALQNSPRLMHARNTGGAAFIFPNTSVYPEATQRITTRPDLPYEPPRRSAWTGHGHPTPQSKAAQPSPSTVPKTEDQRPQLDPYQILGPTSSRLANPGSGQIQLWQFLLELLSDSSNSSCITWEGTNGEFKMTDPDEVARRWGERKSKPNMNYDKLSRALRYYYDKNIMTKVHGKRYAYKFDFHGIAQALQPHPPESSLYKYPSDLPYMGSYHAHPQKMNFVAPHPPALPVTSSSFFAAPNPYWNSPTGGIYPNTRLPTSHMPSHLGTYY
# How it was run: as §1
# [5] = molecular target: ELF1 (Homo sapiens, UniProt P32519 1-619); conditions: protein: recombinant; tags: N-terminal GST; dsDNA, one strand shown
# How it was run: as §1
# [6] = molecular target: T5, EHF (Homo sapiens, UniProt Q9NZC4 1-300); conditions: protein: recombinant; tags: N-terminal GST; dsDNA, one strand shown
# T5 sequence: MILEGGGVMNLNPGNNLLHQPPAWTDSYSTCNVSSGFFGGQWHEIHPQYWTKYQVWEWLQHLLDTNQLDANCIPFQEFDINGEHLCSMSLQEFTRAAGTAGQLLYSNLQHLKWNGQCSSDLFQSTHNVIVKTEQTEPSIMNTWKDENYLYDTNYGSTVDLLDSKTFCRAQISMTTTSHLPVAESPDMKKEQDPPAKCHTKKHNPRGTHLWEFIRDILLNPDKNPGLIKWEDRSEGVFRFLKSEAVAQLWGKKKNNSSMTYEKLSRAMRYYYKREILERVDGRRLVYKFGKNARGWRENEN
# How it was run: as §1
# [7] = molecular target: SPI1 (Homo sapiens, UniProt P17947 1-270); conditions: protein: recombinant; tags: N-terminal GST; dsDNA, one strand shown
# How it was run: as §1
# [8] = molecular target: SPIB (Homo sapiens, UniProt Q01892 1-262); conditions: protein: recombinant; tags: N-terminal GST; dsDNA, one strand shown
# How it was run: as §1
# [9] = molecular target: T6, ELK3 (Homo sapiens, UniProt P41970 1-407); conditions: protein: recombinant; tags: N-terminal GST; dsDNA, one strand shown
# T6 sequence: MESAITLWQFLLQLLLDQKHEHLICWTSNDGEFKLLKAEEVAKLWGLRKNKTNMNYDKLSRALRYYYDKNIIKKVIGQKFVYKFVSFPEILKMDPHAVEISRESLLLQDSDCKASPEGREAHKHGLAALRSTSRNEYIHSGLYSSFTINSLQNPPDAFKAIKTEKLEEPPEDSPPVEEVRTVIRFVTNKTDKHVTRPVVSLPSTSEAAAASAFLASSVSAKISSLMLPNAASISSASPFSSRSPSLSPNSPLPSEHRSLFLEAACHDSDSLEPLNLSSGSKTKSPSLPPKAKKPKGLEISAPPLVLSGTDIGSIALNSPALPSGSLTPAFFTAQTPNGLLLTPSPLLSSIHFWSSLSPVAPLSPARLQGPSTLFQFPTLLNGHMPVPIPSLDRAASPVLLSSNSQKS
# How it was run: as §1
# [10] = molecular target: T7, FEV (Homo sapiens, UniProt Q99581 1-238); conditions: protein: recombinant; tags: N-terminal GST; dsDNA, one strand shown
# T7 sequence: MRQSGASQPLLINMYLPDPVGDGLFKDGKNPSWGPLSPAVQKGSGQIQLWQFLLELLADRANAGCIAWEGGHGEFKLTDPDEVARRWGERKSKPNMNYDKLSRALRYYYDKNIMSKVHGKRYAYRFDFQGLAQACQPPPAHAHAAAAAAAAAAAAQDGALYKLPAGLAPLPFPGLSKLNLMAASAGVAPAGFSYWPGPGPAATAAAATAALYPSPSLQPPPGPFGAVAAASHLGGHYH
# How it was run: as §1
# [11] = molecular target: ETV5 (Homo sapiens, UniProt P41161 1-510); conditions: protein: recombinant; tags: N-terminal GST; dsDNA, one strand shown
# How it was run: as §1
# [12] = molecular target: HSF1 (Homo sapiens, UniProt Q00613 1-529); conditions: protein: recombinant; tags: N-terminal GST; chain copies: 3; dsDNA, one strand shown
# How it was run: as §1
# [13] = molecular target: T8, SPIC (Homo sapiens, UniProt Q8N5J4 1-248); conditions: protein: recombinant; tags: N-terminal GST; dsDNA, one strand shown
# T8 sequence: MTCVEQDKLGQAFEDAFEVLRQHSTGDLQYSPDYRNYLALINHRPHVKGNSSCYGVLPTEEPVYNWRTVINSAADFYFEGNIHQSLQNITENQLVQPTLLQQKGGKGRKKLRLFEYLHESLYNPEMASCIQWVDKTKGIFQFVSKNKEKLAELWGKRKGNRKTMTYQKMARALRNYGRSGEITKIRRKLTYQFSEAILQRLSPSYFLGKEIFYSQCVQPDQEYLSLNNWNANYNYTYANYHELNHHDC
# How it was run: as §1
# [14] = molecular target: ELF4 (Homo sapiens, UniProt Q99607 1-663); conditions: protein: recombinant; tags: N-terminal GST; dsDNA, one strand shown
# How it was run: as §1
# [15] = molecular target: T9, ELK4 (Homo sapiens, UniProt P28324-2 1-405); conditions: protein: recombinant; tags: N-terminal GST; dsDNA, one strand shown
# T9 sequence: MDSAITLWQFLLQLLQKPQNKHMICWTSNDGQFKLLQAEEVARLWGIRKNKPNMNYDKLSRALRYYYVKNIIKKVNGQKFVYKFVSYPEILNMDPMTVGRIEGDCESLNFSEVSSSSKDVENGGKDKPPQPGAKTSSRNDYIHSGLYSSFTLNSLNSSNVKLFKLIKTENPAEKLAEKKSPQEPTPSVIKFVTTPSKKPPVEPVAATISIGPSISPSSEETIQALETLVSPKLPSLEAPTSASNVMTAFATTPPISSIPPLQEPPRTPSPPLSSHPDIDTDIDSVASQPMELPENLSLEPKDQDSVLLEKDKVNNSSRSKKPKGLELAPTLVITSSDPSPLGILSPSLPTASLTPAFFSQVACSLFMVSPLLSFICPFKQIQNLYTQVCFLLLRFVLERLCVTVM
# How it was run: as §1
# [16] = molecular target: T10, ETV2 (Homo sapiens, UniProt O00321 1-342); conditions: protein: recombinant; tags: N-terminal GST; dsDNA, one strand shown
# T10 sequence: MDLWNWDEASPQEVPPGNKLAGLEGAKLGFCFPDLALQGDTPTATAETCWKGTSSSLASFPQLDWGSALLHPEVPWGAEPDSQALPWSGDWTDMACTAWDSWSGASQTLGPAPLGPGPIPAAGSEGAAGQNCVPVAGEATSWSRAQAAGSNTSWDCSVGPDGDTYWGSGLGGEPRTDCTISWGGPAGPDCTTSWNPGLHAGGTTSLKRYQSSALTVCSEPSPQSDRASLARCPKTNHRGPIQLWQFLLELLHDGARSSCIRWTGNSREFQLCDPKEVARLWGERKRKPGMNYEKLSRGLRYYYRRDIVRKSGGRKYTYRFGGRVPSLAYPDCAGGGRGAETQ
# How it was run: as §1
# [17] = molecular target: T11, ELF3 (Homo sapiens, UniProt P78545 1-371); conditions: protein: recombinant; tags: N-terminal GST; dsDNA, one strand shown
# T11 sequence: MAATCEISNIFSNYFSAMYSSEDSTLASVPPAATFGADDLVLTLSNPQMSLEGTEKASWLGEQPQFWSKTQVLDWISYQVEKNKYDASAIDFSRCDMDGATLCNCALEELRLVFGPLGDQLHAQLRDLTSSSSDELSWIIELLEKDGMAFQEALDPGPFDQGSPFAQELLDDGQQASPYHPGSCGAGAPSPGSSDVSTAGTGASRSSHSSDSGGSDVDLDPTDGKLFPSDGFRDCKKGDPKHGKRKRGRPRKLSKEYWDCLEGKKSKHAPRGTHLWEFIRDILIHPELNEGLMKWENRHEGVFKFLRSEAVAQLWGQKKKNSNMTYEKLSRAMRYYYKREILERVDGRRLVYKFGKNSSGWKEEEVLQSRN
# How it was run: as §1
# [18] = molecular target: CRX (Homo sapiens, UniProt O43186 1-299); conditions: protein: recombinant; tags: N-terminal GST; dsDNA, one strand shown
# How it was run: as §1
# [19] = molecular target: ETV1 (Homo sapiens, UniProt P50549 1-477); conditions: protein: recombinant; tags: N-terminal GST; dsDNA, one strand shown
# How it was run: as §1
# Sequence of HSF1 (Q00613 whole entry): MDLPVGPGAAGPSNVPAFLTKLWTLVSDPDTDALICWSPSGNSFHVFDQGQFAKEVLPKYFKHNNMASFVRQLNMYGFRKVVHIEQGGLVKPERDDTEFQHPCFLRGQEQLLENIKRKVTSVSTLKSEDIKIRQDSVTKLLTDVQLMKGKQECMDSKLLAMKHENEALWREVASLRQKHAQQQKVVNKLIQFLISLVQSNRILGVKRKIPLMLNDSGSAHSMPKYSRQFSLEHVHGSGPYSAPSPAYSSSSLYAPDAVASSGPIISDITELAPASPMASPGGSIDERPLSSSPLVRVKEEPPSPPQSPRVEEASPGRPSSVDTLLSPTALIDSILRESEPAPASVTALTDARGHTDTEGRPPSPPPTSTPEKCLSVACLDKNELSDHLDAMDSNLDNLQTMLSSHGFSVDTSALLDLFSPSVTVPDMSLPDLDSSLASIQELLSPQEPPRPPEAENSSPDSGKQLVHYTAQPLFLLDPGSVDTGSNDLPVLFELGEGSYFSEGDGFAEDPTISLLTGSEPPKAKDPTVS
# Sequence of ETV1 (P50549 whole entry): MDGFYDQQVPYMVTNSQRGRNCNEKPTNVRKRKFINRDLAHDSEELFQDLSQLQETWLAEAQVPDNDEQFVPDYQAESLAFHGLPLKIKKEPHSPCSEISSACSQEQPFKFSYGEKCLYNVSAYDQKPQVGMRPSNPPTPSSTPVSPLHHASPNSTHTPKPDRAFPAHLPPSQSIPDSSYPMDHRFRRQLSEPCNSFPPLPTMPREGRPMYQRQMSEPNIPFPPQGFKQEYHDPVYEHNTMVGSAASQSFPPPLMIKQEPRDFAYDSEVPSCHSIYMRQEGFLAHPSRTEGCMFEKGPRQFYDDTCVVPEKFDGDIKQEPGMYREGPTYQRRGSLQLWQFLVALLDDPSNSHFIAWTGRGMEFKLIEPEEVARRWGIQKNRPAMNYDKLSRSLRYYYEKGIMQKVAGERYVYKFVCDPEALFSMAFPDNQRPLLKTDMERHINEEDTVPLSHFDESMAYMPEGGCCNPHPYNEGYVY
# Sequence of ELF1 (P32519 whole entry): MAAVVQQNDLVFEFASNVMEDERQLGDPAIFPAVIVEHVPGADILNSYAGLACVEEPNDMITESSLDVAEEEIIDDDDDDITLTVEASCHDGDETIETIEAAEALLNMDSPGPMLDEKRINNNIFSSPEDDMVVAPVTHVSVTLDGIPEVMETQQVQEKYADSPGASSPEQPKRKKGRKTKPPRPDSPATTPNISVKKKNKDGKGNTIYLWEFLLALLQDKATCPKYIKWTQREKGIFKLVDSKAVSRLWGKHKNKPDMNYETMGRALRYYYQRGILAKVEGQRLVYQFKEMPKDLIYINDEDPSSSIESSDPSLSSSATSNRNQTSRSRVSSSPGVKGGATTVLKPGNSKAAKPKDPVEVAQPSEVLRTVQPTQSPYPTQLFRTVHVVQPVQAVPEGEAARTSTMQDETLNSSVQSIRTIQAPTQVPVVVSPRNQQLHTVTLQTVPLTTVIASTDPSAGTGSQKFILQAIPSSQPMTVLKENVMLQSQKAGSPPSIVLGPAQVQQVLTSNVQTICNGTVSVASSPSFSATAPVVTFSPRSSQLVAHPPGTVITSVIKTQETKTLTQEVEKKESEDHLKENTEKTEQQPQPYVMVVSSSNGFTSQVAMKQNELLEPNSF
# Sequence of SPIB (Q01892 whole entry): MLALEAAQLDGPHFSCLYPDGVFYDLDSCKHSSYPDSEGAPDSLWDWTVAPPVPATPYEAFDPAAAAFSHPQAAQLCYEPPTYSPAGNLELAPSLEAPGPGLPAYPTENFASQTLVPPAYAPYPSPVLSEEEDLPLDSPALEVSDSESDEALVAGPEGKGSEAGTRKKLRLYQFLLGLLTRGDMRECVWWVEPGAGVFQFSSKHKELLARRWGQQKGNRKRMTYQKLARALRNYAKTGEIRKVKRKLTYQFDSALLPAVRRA
# Sequence of ELF4 (Q99607 whole entry): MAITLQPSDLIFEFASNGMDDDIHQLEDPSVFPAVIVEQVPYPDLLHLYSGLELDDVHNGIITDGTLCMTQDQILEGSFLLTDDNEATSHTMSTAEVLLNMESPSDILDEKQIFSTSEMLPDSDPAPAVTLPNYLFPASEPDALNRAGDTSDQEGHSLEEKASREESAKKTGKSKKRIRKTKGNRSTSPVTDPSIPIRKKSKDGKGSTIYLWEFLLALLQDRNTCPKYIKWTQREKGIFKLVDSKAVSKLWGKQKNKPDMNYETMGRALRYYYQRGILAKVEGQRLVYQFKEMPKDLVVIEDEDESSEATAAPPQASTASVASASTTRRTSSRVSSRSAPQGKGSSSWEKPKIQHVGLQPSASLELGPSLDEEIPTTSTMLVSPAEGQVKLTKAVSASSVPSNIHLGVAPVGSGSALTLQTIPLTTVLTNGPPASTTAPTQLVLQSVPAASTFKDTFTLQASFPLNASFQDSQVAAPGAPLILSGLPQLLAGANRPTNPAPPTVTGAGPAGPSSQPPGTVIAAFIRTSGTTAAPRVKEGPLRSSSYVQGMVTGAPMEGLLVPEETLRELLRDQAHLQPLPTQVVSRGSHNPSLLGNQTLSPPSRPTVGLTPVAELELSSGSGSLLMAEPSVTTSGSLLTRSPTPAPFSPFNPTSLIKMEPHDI
# Sequence of CRX (O43186 whole entry): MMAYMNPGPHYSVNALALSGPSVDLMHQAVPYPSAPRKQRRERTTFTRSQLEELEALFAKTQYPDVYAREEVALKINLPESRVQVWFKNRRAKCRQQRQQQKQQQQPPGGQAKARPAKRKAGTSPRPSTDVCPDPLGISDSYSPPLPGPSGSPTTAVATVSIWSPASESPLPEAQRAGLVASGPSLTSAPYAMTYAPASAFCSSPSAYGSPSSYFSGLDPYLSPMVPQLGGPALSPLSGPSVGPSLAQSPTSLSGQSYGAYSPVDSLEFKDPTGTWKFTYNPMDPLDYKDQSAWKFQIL
# Sequence of ETV5 (P41161 whole entry): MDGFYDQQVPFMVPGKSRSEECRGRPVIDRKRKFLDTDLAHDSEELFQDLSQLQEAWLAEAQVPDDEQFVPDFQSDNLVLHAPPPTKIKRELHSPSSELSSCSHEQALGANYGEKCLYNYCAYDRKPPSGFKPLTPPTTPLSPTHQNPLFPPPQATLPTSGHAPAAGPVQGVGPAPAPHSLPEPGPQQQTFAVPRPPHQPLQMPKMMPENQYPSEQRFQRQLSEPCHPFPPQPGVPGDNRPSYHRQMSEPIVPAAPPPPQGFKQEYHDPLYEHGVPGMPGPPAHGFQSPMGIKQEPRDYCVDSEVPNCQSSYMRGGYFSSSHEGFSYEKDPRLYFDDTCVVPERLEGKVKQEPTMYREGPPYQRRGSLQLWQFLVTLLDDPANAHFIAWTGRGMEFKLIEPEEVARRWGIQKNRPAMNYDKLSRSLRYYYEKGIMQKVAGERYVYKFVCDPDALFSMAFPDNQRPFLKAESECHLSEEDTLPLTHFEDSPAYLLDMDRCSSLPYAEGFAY
sequence,measurement,setting,value
ATCTAT,binding signal,[1],"1.15 fold enrichment (6-mer frequency, TF over GST control)"
same,binding signal,[2],"1.14 fold enrichment (6-mer frequency, TF over GST control)"
same,binding signal,[3],"1.17 fold enrichment (6-mer frequency, TF over GST control)"
same,binding signal,[4],"1.09 fold enrichment (6-mer frequency, TF over GST control)"
same,binding signal,[5],"1.16 fold enrichment (6-mer frequency, TF over GST control)"
same,binding signal,[6],"1.12 fold enrichment (6-mer frequency, TF over GST control)"
same,binding signal,[7],"1.09 fold enrichment (6-mer frequency, TF over GST control)"
same,binding signal,[8],"1.15 fold enrichment (6-mer frequency, TF over GST control)"
same,binding signal,[9],"1.13 fold enrichment (6-mer frequency, TF over GST control)"
same,binding signal,[10],"1.08 fold enrichment (6-mer frequency, TF over GST control)"
same,binding signal,[11],"1.15 fold enrichment (6-mer frequency, TF over GST control)"
same,binding signal,[12],"1.32 fold enrichment (6-mer frequency, TF over GST control)"
same,binding signal,[13],"1.27 fold enrichment (6-mer frequency, TF over GST control)"
same,binding signal,[14],"1.21 fold enrichment (6-mer frequency, TF over GST control)"
same,binding signal,[15],"1.18 fold enrichment (6-mer frequency, TF over GST control)"
same,binding signal,[16],"1.13 fold enrichment (6-mer frequency, TF over GST control)"
same,binding signal,[17],"1.23 fold enrichment (6-mer frequency, TF over GST control)"
same,binding signal,[18],"1.42 fold enrichment (6-mer frequency, TF over GST control)"
same,binding signal,[19],"1.16 fold enrichment (6-mer frequency, TF over GST control)"

# Source: publication PMC7862700, “An all-to-all approach to the identification of sequence-specific readers for epigenetic DNA modifications on cytosine”
